Each structure is given as a SMILES string. About 2,100 (84%) of roughly 2,500 compounds were called active.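 How the source made its calls: active means toxic compounds, whose cell viability fell below 70% of untreated control cells; inactive means the rest.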 So high a share suggests a set chosen from earlier hits. Not all results are given here. Results with a measured potency or affinity are listed apart.

Broadly, the viability is a read-out of living cells in per cent, often relative to untreated cells.

The experiment in a line: HEp-2 cell cytotoxicity, dose response, cytotoxicity control for RSV inhibitor project, HTS (AID 2410).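 Further: cells exposed to compound for six days before readout; 100% = median signal of untreated cell control wells on each plate.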 Conditions: HEp-2 viability, luminescence, cytotoxicity counter-screen; series mostly up to 50 µM; viability: at the top concentration. In general terms: The purpose of a counterscreen is to sort out artefacts and off-target activity.
In the case of `COc1ccc(S(=O)(=O)NCc2ccco2)cc1-c1nnc2c3ccccc3c(C)nn12`, the “viability” value was 71% (inactive). As to `C/C(N)=C(/C#N)C(=O)COC(=O)CNS(=O)(=O)c1ccc2ccccc2c1`, the “viability” value was 112% (inactive). For `O=c1cc(-c2ccc(O)c(O)c2)oc2c(C3O[C@H](CO)[C@@H](O)[C@H](O)[C@H]3O)c(O)cc(O)c12` (stereo partly drawn) the value was 109% (inactive).

For the molecule `COc1ccc(OC)c(-c2nc3c(C)n[nH]c(=O)c3[nH]2)c1`, the “viability” value was 75.5% (inactive). For `COc1ccc(C(C)=O)cc1COc1ncnc2ccccc12` the value was 95.6% (inactive); for `COc1ccc2c(CC(=O)Nc3ccc(OC)c(NS(=O)(=O)c4ccc(F)cc4)c3)coc2c1`, 72.2% (inactive); for `Cc1ccc(-c2n[nH]c(=S)n2/N=C/c2ccncc2)cc1`, 103% (inactive).

On to `COCCNC(=O)c1cc2c(s1)-c1ccc(Cl)cc1SC2`, for which the “viability” value was 94% (inactive). With `Clc1ccc(Nc2ccc3ccccc3n2)cc1` the figure was 74.3% (inactive). With `Cc1cc2cc(C)c(NCCNC(=O)c3ccccc3F)nc2cc1C` the figure was 89.4% (inactive). For `O=C(NC1=NCCS1)c1ccc(-c2ccc(Cl)cc2)o1`, the “viability” value was 86.3% (inactive).

Consider `CCOC(=O)N1CCN(C(=O)CSc2nnc(-c3ccc(C)c(C)c3)o2)CC1`, for which the “viability” value was 80.2% (inactive). For `O/N=C/c1ccccc1OCc1ccc(Cl)cc1` the value was 75.7% (inactive); for `O=C(O)c1nn(CCOc2c(Cl)cccc2Cl)c(=O)c2ccccc12`, 103% (inactive). For `O=C(Nc1ccc(Cl)cc1Cl)C1=Cc2ccccc2OC1` the value was 77.9% (inactive); for `COc1ccc(C(=O)Nc2cccc3c2CCCC3)c(OC)c1`, 82.8% (inactive). For `O=C(O)c1ccc(N/N=C/c2cc(Br)cs2)cc1` the value was 70.8% (inactive). For `CCOc1ccc(NC(=O)c2csc3c2CCCC3)cc1`, the “viability” value was 94.3% (inactive). For `CCOc1cccc(C(=O)Nc2ccc(NC(=O)c3ccccc3)c(C)c2)c1` the value was 93.5% (inactive).

For `COc1ccc(CCNC(=O)c2ccc(N(C)S(=O)(=O)c3ccc(C)cc3)cc2)cc1`, the “viability” value was 80.8% (inactive). For `COc1ccc2[nH]cc(C(=O)CN3CCN(C4CCCCC4)CC3)c2c1` the value was 97.3% (inactive). With `CC1(C)Cc2cccc(C(=O)Nc3ccc(F)cc3F)c2O1` the figure was 102% (inactive). With `O=C1c2ccccc2C(=O)N1CC1c2ccccc2CCN1C(=O)C1CCCCC1` (stereo not drawn) the figure was 97.2% (inactive); with `O=c1c2ccccc2nc(/C=C/c2ccc(Br)cc2)n1CCCO`, 79.9% (inactive). `CC(=O)N1CCN(C2=NC(=O)/C(=C/c3ccc(OS(=O)(=O)c4ccccc4)cc3)S2)CC1`: the “viability” value is 70.4% (inactive). On to `CCn1nc(NC(=O)c2ccccc2)c2cc3cccc(C)c3nc21`, for which the “viability” value was 91.7% (inactive). On to `Cc1csc2c(=O)sc(NC(=O)c3ccc(F)cc3)nc12`, for which the “viability” value is 83.2% (inactive). With `N#Cc1c(-c2c(Cl)cccc2Cl)noc1/C=C/Nc1ccc(C(=O)O)cc1` the figure was 84.7% (inactive). Regarding `Cc1[nH]c2ccccc2c1/C=N/Nc1ccc([N+](=O)[O-])cc1`, the “viability” value is 71.8% (inactive).

In the case of `Cc1ccc(-c2nc(-c3cccnc3)no2)c(C)c1`, the “viability” value was 74.2% (inactive). For `COc1ccc2nc(/C=N/NC(=O)[C@H](C)NC(=O)OC(C)(C)C)ccc2c1` the value was 73.2% (inactive); for `CC(=O)Nc1cccc(-c2csc(Nc3cccc(C)n3)n2)c1`, 75% (inactive); for `CCOC(=O)c1cccc(NC(=O)Nc2cc(OC)ccc2OC)c1`, 108% (inactive). With `N=C1SCC(=O)N1c1nc(-c2ccccc2)cs1` the figure was 70% (inactive). For the molecule `CS(=O)(=O)c1ccccc1C(=O)Nc1ccc(-c2nc3ccccc3o2)cc1`, the “viability” value was 77% (inactive). On to `CSc1nnc(-c2ccc(Cl)cc2Cl)o1`, for which the “viability” value is 94.3% (inactive). For the molecule `CCOc1ccc2nc3c(cc2c1)CN(CCCO)C(=NCCOC)S3`, the “viability” value is 83.7% (inactive). `O=[N+]([O-])c1ccc2c(c1)nnn2-c1ccccc1`: the “viability” value is 106% (inactive). For `CCN(CC)c1nc(Nc2ccc(Cl)cc2)nc(OCC#N)n1` the value was 83.7% (inactive); for `Cn1c(=NC(=O)C2CC2)sc2cc(F)cc(F)c21`, 81% (inactive). With `COC(=O)c1ccc2[nH]ccc2c1`, the “viability” value was 109% (inactive). For `CC1CCCN(C(=O)CCNS(=O)(=O)c2ccc(Br)cc2)C1` (stereo not drawn), the “viability” value was 74.2% (inactive). For the molecule `c1coc(-c2nn3c(Cn4nnc5ccccc54)nnc3s2)c1`, the “viability” value is 92.8% (inactive). With `c1ccc(-c2nn3c(Cn4nnc5ccccc54)nnc3s2)cc1` the figure was 82.3% (inactive); with `Cc1c(Cc2ccccc2)c(=O)oc2cc(O)cc(O)c12`, 75.1% (inactive); with `CCOC(=O)Cc1c(C)c2ccc(N(CC)CC)cc2oc1=O`, 92.8% (inactive). As for `CNc1oc(/C=C/c2cccc(OC)c2)nc1C#N`, the “viability” value is 105% (inactive). For `N#Cc1c(N2CCOCC2)nsc1-c1ccc(C(F)(F)F)cc1` the value was 89.6% (inactive). With `Cc1ccc(-c2nc3cc(N)ccc3o2)cc1Br` the figure was 88.8% (inactive); with `COC(=O)c1sccc1NC(=O)c1ccccc1F`, 98.8% (inactive); with `O=C(NCCN1CCN(C(=O)C(c2ccccc2)c2ccccc2)CC1)C(=O)Nc1ccccc1`, 94.3% (inactive). With `COc1cc(N)c(Cl)cc1NC(=O)c1ccccc1` the figure was 98.5% (inactive); with `Cc1nn2c(N)c(C#N)cnc2c1-c1ccccc1`, 76.8% (inactive); with `Cc1ccc(Nc2nc(N)c([N+](=O)[O-])c(N3CCOCC3)n2)cc1C`, 86.4% (inactive). In the case of `C[C@@H]1CN(C(=O)c2nc3ccc(Cl)cn3c2CN2CCc3sccc3C2)C[C@H](C)O1`, the “viability” value was 80.6% (inactive). With `CN(CC(=O)NCc1ccc(F)cc1)S(=O)(=O)c1cccc2nsnc12` the figure was 77.8% (inactive). With `CCN(c1ccccc1)S(=O)(=O)c1ccc(Cl)c(NC(=O)c2ccc(=O)[nH]n2)c1` the figure was 81.7% (inactive).

In the case of `CSc1ncc(Cl)c(C(=O)Nc2ccccc2Br)n1`, the “viability” value was 84% (inactive). With `C/C(N)=C(/C#N)C(=O)COC(=O)c1ccncc1` the figure was 92.3% (inactive); with `C=CCC1(C#N)C(=S)NC(C)=C(C(=O)OCC)C1c1ccccc1` (stereo not drawn), 73.7% (inactive); with `CNC(=S)N/N=C(\C)c1ccc(-n2ccnc2)cc1`, 71.6% (inactive). For `Cc1ccc(-n2c(-c3cccnc3)n[nH]c2=S)c(C)c1` the value was 103% (inactive); for `COc1cc(-c2nc3c(c(C)nn3-c3ccccc3)c3cc(OC)c(OC)cc23)ccc1O`, 83.3% (inactive); for `COc1ccc(/C=C/C(=O)NCc2nc3ccccc3[nH]2)cc1OC`, 71.4% (inactive). For `CC(C(=O)NCCc1ccc(Cl)cc1)n1c(=O)c2cccn2c2cccnc21` (stereo not drawn) the value was 101% (inactive). Turning to `O=[N+]([O-])c1ccc(N/N=C/c2cccnc2)cc1`, the “viability” value is 95.9% (inactive). With `COc1ccc(C2Nc3cc(OC)ccc3-n3cccc32)cc1` (stereo not drawn) the figure was 82.6% (inactive); with `COc1ccc(-c2cc(C(=O)Nc3nc4c(C)cccc4s3)c3ccccc3n2)cc1OC`, 75.3% (inactive); with `CCCNC(=O)N1CCN(c2nc(C(C)C)c3c(c2C#N)CC(C)(C)OC3)CC1`, 97.5% (inactive). Turning to `Cc1cccc2nc(COc3ccc(Cl)c4cccnc34)cn12`, the “viability” value is 73% (inactive).

In the case of `O=C1[C@H]2[C@@H](c3ccc(F)cc3)N3C(=O)N(c4ccc(Br)cc4)C(=O)[C@@]3(Cc3ccc(Cl)cc3)[C@H]2C(=O)N1C1CCCCC1`, the “viability” value was 93.4% (inactive). Take `CC(C)(C)N1C(=O)[C@H]2[C@@H](c3ccc(Br)cc3)N3C(=O)N(c4cccc(Cl)c4)C(=O)[C@@]3(Cc3ccccc3)[C@H]2C1=O`: the “viability” value is 79.2% (inactive). With `O=C1[C@H]2[C@@H](c3ccc(Cl)cc3)N3C(=O)N(c4cccc(Br)c4)C(=O)[C@@]3(Cc3ccc(Cl)cc3)[C@H]2C(=O)N1C1CCCCC1` the figure was 73.5% [at 12.5 µM] (inactive); with `O=c1c2ccccc2oc2ccc(-c3ccc4[nH]ccc4c3)cc12`, 84.9% (inactive); with `COc1ccc2oc(-c3ccco3)cc(=O)c2c1`, 75.1% (inactive). Turning to `O=C1C2CCCN2c2ccc(S(=O)(=O)N3CCOCC3)cc2N1Cc1ccccc1F` (stereo not drawn), the “viability” value was 92.7% (inactive). As for `O=C(c1ccc(F)cc1)N1CCN2C(=O)c3ccccc3C12c1ccccc1` (stereo not drawn), the “viability” value was 91.1% (inactive). For `Nc1ccc(Cl)c[n+]1Cc1cccc2cccnc12`, the “viability” value is 90.8% (inactive). With `N#C/C(=C\c1ccncc1)c1nc2c(s1)CCCC2` the figure was 85.4% (inactive).

In the case of `COc1ccc2ccc(=O)oc2c1`, the “viability” value is 118% (inactive). For `Cc1c(CC(=O)N2CCN(C(=O)C3COc4ccccc4O3)CC2)c(=O)oc2cc(O)cc(O)c12` (stereo not drawn) the value was 109% (inactive); for `Cc1cc(S(=O)(=O)N2CCCC2)ccc1OCC(=O)Nc1ccccc1`, 111% (inactive). With `CC(=O)c1ccc2c(ccc3ccccc32)c1` the figure was 111% (inactive). With `COCCCNC(=O)c1ccc(Cn2c(=O)c3ccccc3n(Cc3ccc(C)cc3)c2=O)cc1` the figure was 84.2% (inactive); with `CC(=O)c1c(C)nc(-c2ccc(Cl)cc2)nc1N=CN(C)C`, 72.1% (inactive); with `O=C1c2ccccc2C(Nc2cccnc2)N1Cc1ccc2c(c1)OCO2` (stereo not drawn), 93.3% (inactive). Regarding `Cc1ccc2[nH]c(=O)c(COC(=O)c3ccccn3)cc2c1`, the “viability” value was 87% (inactive). For `COc1ccc(NC(=O)C2(c3ccc(NC(=O)c4ccc(OC)cc4)cc3)CCCC2)cc1` the value was 102% (inactive); for `Nc1nnnn1/N=C/c1ccc(O)cc1`, 86.5% (inactive); for `COCCn1c(-c2ccc(Cl)cc2Cl)nc2c(c(=O)c3ccccc3n2C)c1=O`, 100% (inactive). For `CCCCCC(=O)Nc1nc(C)c(-c2csc(Nc3cc(Cl)ccc3OC)n2)s1` the value was 92.3% (inactive); for `O=C(NC(C(=O)N/N=C/c1cccnc1)c1n[nH]c(=O)c2ccccc12)c1ccccc1` (stereo not drawn), 89.3% (inactive). `O=C(NCCSCc1c(F)cccc1Cl)Nc1ccccc1`: the “viability” value is 82% (inactive). With `Cc1nc2cc(Cl)c(Cl)cc2n1-c1ccccn1`, the “viability” value was 79.3% (inactive). For `Cc1ccc([N+](=O)[O-])cc1S(=O)(=O)Nc1cccc(-c2ccc(N3CCOCC3)nn2)c1` the value was 110% (inactive); for `Cc1c(-c2nc(N)nc(Nc3ccc(F)cc3)n2)oc2ccccc12`, 74.9% (inactive).

For `COC(=O)c1ccc(Nc2nnc(-c3ccc(C)c(S(=O)(=O)NCC4CCCO4)c3)c3ccccc23)cc1` (stereo not drawn), the “viability” value was 84.7% (inactive). For `CCCc1cc(-n2cnc3ccccc32)n2c(nc3ccccc32)c1C#N` the value was 75.4% (inactive). For `O=C(CSc1nc2ccccc2c2nc3ccccc3n12)NCc1ccco1` the value was 71.2% (inactive); for `Cc1ccc2cc3cc(C(=O)N4CCCCCC4)oc3nc2c1`, 86.8% (inactive). Turning to `Cc1sc(=NC(=O)c2ccco2)n(C)c1-c1ccc(Cl)cc1`, the “viability” value was 88.3% (inactive).

As for `Cn1cc(C(N)=O)c2ccccc21`, the “viability” value was 102% (inactive).

For the molecule `Cc1ccc(C)c(NC(=O)CSc2nc3c(oc4ccccc43)c(=O)n2-c2ccccc2)c1`, the “viability” value is 76.1% (inactive). With `O=C(Nc1ccon1)c1sc2cc(F)ccc2c1Cl` the figure was 94.7% (inactive); with `Cc1ccc(/C=N\NC(=O)C2CN(S(=O)(=O)c3ccccc3)CCN2S(=O)(=O)c2ccccc2)cc1` (stereo not drawn), 71% (inactive); with `C/C(N)=C(/C#N)C(=O)CSc1ncnc2ccccc12`, 98% (inactive).

Consider `C/C(N)=C(/C#N)C(=O)CSc1cc(C)c2cc(C)cc(C)c2n1`, for which the “viability” value was 85.6% (inactive).

In the case of `COc1ccc(CN2C(=O)c3cccnc3C2Nc2ccc(OC)c(Cl)c2)cc1` (stereo not drawn), the “viability” value is 74.6% (inactive).

The values are drawn from PubChem BioAssay AID2410 (Southern Research Specialized Biocontainment Screening …, 2010).
